Screening results from PubChem BioAssay.
Only some compounds are listed: those with a hit (about 9.9% of all), similar ones and a draw of the others.
KDM4E inh = qHTS Assay for Inhibitors of Human Jumonji Domain Containing 2E (JMJD2E). JMJD2E catalytic domain, FDH-coupled NADH fluorescence (FDH is formaldehyde dehydrogenase). AID 2147, 2009. 1.6% of 230,000 active. Lysine-specific demethylase 4E (Homo sapiens), B2RXH2. Potency, µM (highest dose often 57.1 µM), for inactives: at the highest dose activity change, negative = inhibition, actives largely listed as inhibitors;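 further: 0% = wells with enzyme and -100% = buffer wells without enzyme; nearly all actives have a fitted effect of over 50% in size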
Tau fibril ThT = qHTS for Inhibitors of Tau Fibril Formation, Thioflavin T Binding. recombinant tau K18 P301L, heparin-induced fibrillization, ThT fluorescence. Potency, µM (series often up to 57.4 µM), inactives show at the highest dose activity, negative = inhibition, hits mostly inhibitors. 2.1% of 270,000 active; active means well fitted curve in the direction sought with a large enough effect; inconclusive means small, poorly fitted or top-dose-only effect, or another doubt; inactive means no such curve, though single readings can be large; an effect the other way counts as inactive or inconclusive; further: nearly all actives have a fitted effect of over 55% in size
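Aggregation was driven by heparin (20 uM final) acting on recombinant tau […] bearing P301L in 100 mM sodium acetate pH 7; fibrils were detected with Thioflavin T.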
ALDH1A1 inh = qHTS Assay for Inhibitors of Aldehyde Dehydrogenase 1 (ALDH1A1). Aldehyde dehydrogenase 1A1 (Homo sapiens), P00352. Purified ALDH1A1, NADH fluorescence, propionaldehyde substrate. Potency, µM (titrated, usually from 75.3 µM), without a hit: top-dose activity, negative = inhibition, hits mostly inhibitors. 7.3% of 220,000 active. AID 1030, 2008;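 further: plate controls were no enzyme wells and a reference inhibitor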
Target sequence (P00352 whole entry, looked up): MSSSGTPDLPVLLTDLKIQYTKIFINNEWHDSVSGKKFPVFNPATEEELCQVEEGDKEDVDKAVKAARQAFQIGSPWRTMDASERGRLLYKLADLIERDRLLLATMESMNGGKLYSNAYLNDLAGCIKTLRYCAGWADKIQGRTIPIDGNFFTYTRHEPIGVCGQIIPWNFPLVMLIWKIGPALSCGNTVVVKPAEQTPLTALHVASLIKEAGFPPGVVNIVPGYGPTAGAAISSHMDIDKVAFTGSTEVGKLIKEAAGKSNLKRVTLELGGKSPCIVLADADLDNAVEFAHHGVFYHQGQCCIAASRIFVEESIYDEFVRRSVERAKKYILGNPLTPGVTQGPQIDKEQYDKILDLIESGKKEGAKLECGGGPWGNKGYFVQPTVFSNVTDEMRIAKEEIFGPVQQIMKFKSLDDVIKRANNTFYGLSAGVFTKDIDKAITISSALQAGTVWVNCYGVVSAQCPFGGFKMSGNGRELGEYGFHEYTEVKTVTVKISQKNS
HPGD block = qHTS Assay for Inhibitors of HPGD (15-Hydroxyprostaglandin Dehydrogenase). 15-hydroxyprostaglandin dehydrogenase [NAD(+)] (Homo sapiens), P15428. AID 894, 2007. Potency, µM, for the others: at the highest dose activity change, negative = inhibition, hits mostly inhibitors. 4.3% of 150,000 active. purified HPGD, NADH fluorescence kinetic, PGE2 substrate
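NADH formation kinetics: reaction with 30 uM PGE2 and 1 mM NAD+ (final), 20 nM enzyme, Tris-HCl pH 8 with Tween 20, after 15 min compound preincubation at room temperature. Fluorescence change, last versus first of five reads.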
Tau fluor counter = Counterscreen qHTS for Inhibitors of Tau Fibril Formation, Fluorescence Polarization; tau K18 P301L Alexa594 fluorescence, heparin fibrillization; Potency, µM (doses to about 57.7 µM), inactives show at the top dose activity change, negative = decrease; 0.93% of 280,000 active; AID 1463, 2008; active means well fitted curve in the direction sought with a large enough effect; inconclusive means small, poorly fitted or top-dose-only effect, or another doubt; inactive means no such curve, though single readings can be large; an effect the other way counts as inactive or inconclusive; further: nearly all actives have a fitted effect of over 55% in size
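Human tau K18 P301L (15 uM unlabeled, 0.24 uM Alexa 594-labeled) in 100 mM sodium acetate pH 7 with 20 uM heparin, 6 hr at 37 C. ThT 30 uM added, 1 hr ambient; Alexa 594 FP and total fluorescence read at 555/632 nm.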
Tau fibril FP = qHTS for Inhibitors of Tau Fibril Formation, Fluorescence Polarization; Microtubule-associated protein tau (Homo sapiens), P10636; K18 P301L tau heparin fibrillization, Alexa594 FP, 6 h; Potency, µM (highest dose often 57.7 µM), for inactives: top-dose activity, negative = inhibition, usual class: inhibitors; 0.39% of 280,000 active; AID 1468, 2008; active means well fitted curve in the direction sought with a large enough effect; inconclusive means small, poorly fitted or top-dose-only effect, or another doubt; inactive means no such curve, though single readings can be large; an effect the other way counts as inactive or inconclusive; further: nearly all actives have a fitted effect of over 55% in size
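FP of Alexa 594-tau after heparin (20 uM) induction. Substrate: human K18 P301L, 15 uM unlabeled, 0.24 uM labeled. Buffer 100 mM sodium acetate pH 7. 6 hr, 37 C.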
The depositor's hits bear a star; u = inconclusive; x = no result shown; ! = repeats disagree; [ ] = dose if it differs, or a comment. Unless noted, the call rests on the fitted dose curve; in most records, active means well fitted inhibition curve with a large enough effect (not every such curve was filed as active); inconclusive means small, poorly fitted or top-dose-only effect, or another doubt; inactive means no such curve, though single readings can be large or run the other way. Unless noted, on the % scale 0 is the no-effect control and ±100 the full control effect; potency means the concentration at half of the fitted maximal effect.

SMILES	KDM4E inh	Tau fibril ThT	ALDH1A1 inh	HPGD block	Tau fluor counter	Tau fibril FP
Fc1ccc(NCc2nnc(SCc3nnc(-c4ccccc4)o3)n2Cc2ccccc2)cc1	0.8%	-10.6%	-13.5%	28.2µM*	-11.7%	3.8%
CCCCn1c(CN2CCN(C(=O)OCC)CC2)nc2c1c(=O)n(C)c(=O)n2C	-4.7%	6.4%	u	-7.6%	5.0%	-2.1%
CCCc1cc(C(N)=O)c(NC(=O)C2CCCO2)s1 (stereo unspecified)	-27.9%	u	14.1µM*	u	-10.1%	-11.2%
Cc1cc2c(c(=O)n1Cc1ccccn1)C(c1ccc3c(c1)OCO3)C(C#N)=C(N)O2 (stereo unspecified)	-2.1%	-6.8%	12.6µM*	-12.5%	-4.8%	-0.1%
Cc1nc2c(-c3ccc(Cl)cc3)c(C)[nH]n2c(=O)c1Cc1ccccc1	31.6µM*	-9.4%	u	x	-4.2%	7.9%
CC(C)CC(=O)Nc1ccc(Nc2ccccc2)cc1	-1.9%	6.9%	-0.3%	11.2µM*	-2.1%	10.1%
COc1ccc(-n2cc(C(=O)NCc3ccccc3)c3ccccc3c2=O)cc1	x	u	x	x	-7.8%	5.8%
Cc1ccc(Cn2nnc3c(=O)[nH]c(C(=O)NCc4ccco4)nc32)cc1	7.9%	2.4%	4.4%	-25.4%	3.5%	2.8%
CC(C)(C)N1C(=O)c2ccc(C(=O)Nc3nccs3)cc2C1=O	-7.1%	-7.9%	u	-2.9%	-10.9%	-6.0%
CCOc1ccc(N2C(=O)/C(=C\c3ccc(O)c(OC)c3)S(=O)(=O)C2c2cccc([N+](=O)[O-])c2)cc1 (stereo unspecified)	-22.6%	u	-3.3%	x	31.6µM*[quencher]	8.1%
COc1cc(C2c3sc(=O)[nH]c3SC3C4CCC(C4)C23)ccc1O (stereo unspecified)	6.6%	-3.1%	u	-4.5%	-12.8%	-0.4%
COC(=O)[C@@]1(C)C=C[C@@H](Cc2ccccc2)N1C	u	u	u	-9.5%	-11.7%	-0.5%
COc1ccc(C(=O)NC2=NCCS2)cc1S(=O)(=O)N1CCCCC1C (stereo unspecified)	-4.9%	-14.8%	-4.4%	x	-14.4%	-2.9%
CCCc1cc(C(N)=O)c(NC(=O)c2ccco2)s1	u	12.0%	u	u	3.0%	1.4%
CCCCC(=O)Nc1cccc(OCc2cc(=O)n3ccccc3n2)c1	x	0.3%	x	x	-3.8%	-7.3%
O=C(NCc1ccccc1Cl)c1ccc2c(c1)N(Cc1ccccc1)C(=O)c1ccccc1S2	x	10.1%	x	x	-10.4%	-19.5%
COC(=O)c1cn(-c2ccccc2)nc1-c1ccncc1	-3.4%	-2.1%	u	-7.1%	0.4%	0.4%
Cc1nc2c(-c3ccccc3)c(C)[nH]n2c(=O)c1Cc1ccccc1	u	-11.2%	-5.5%	x	-2.0%	-5.4%
Cc1cc(C)c(NC(=O)/C=C\C(=O)O)c([N+](=O)[O-])c1	-3.7%	-22.7%	10µM*	22.4µM*	-3.3%	-5.4%
O=[N+]([O-])c1ccccc1-c1cc(-c2cc(Cl)ccc2O)n[nH]1	-8.8%	u	-0.3%	11.2µM*	14.1µM*[quencher]	u
Cc1cc(Nc2ccc(O)cc2)ccc1N	x	x	3.16µM*	-13.4%	x	x
COc1cc2cccc(OC)c(=O)c2c(OC)c1OC	-23.9%	-13.6%	-7.5%	x	-6.0%	-11.7%
CCCN1C(=O)/C(=C/c2cc(C)n(C)c2C)SC1=Nc1ccc(OC)cc1	-14.8%	u	2µM*	-17.2%	u	16.5%
C=CCn1c(C)cc(-c2csc(NC)n2)c1C	-24.1%	4.5%	u	x	5.1%	3.8%
